Inconclusive results are not listed. A number with no mark means an inactive call. Calls come from the whole dose curve.
Test: qHTS for Inhibitors of Cell Surface uPA Generation: Wild-type Protective Antigen (WT-PrAg) Counterscreen for Cherry-picked Compounds; note: 0% is about no effect
Conditions: cells, WT protective antigen toxicity counterscreen; series mostly up to 115 µM; activity (protection): at the top concentration

| SMILES | activity (protection) [%] |
| --- | --- |
| Cc1nc2nc(C)c(NS(=O)(=O)c3ccc(Cl)cc3)c(=O)n2[nH]1 | 2.63 |
| CC(C)c1ccc(C2/C(=C(\O)c3ccc4c(c3)OCCO4)C(=O)C(=O)N2CCN2CCOCC2)cc1 (configuration not stated) | -0.545 |
| O=C(Nc1ccc(Cl)cn1)C1CCCN(c2ncnc3c2nc2n3CCCCC2)C1 (configuration not stated) | -2.43 |
| CCOCc1nnc(NC(=O)C2CCN(C(=O)C3CC(=O)N(c4ccc(C)cc4)C3)CC2)s1 (configuration not stated) | -1.11 |
| COc1ccc(-n2ncc3c(=O)n(CC(=O)NC(C)C)cnc32)cc1 | -0.469 |
| O=C(NCCCn1cccn1)C1CCC(=O)N(Cc2ccccc2F)C1 (configuration not stated) | -0.576 |
| COCc1c(C(=O)Nc2nc(C)cs2)oc2ccccc12 | -2.04 |
| COc1ccc(-c2cccc(-c3cc(=O)oc4cc(OC)c(OC)c(OC)c34)c2)cc1 | -1.14 |
| O=[N+]([O-])c1ccc(SCc2ccncc2)nc1 | -0.691 |
| COCC(=O)N1Cc2ccccc2-n2nncc2C1 | 1.67 |
| CCN(CC)S(=O)(=O)c1cc(NC(=O)COC(=O)C2CCC2)ccc1C | 0.3 |
| Cc1ccc(OCc2cc(C(=O)N(C)Cc3cc(C4CC4)n[nH]3)no2)cc1C | -1.75 |
| O=S(=O)(c1ccc2nc(N3CCN(c4ccccc4)CC3)ccc2c1)N1CCCCC1 | 2.08 |
| CC(C)CN(C(=O)CN1CCC(C)CC1)c1c(N)n(CC(C)C)c(=O)[nH]c1=O | 0.779 |
| COc1ccc(N2CCN(S(=O)(=O)c3ccc4c(c3)NC(=O)CS4)CC2)cc1 | -0.171 |
| Cc1nn(-c2ccc(F)cc2)c(C)c1NS(=O)(=O)c1ccc(Cl)cc1 | -1.36 |
| COc1cc(NS(=O)(=O)c2ccc(NC(=S)NC(=O)COc3ccccc3OC)cc2)nc(OC)n1 | -0.642 |

Source: PubChem BioAssay AID720518 (National Center for Advancing Translational Sciences (NCATS), 2013)
